Records with an inconclusive call do not appear. Where a call stands in place of a potency, no number is given. The source made the active and inactive calls. Calls come from the whole dose curve; as a rule, active = well fitted inhibition curve with a large enough effect; inconclusive = small, poorly fitted or top-dose-only effect; inactive = no such curve, though single readings can be large or run the other way.
Potency is the fitted concentration of half-maximal effect.

The test in a line: qHTS to identify inhibitors of the type 1 interferon - major histocompatibility complex class I in skeletal muscle: Secondary screen by immunofluorescence. Note: nearly all actives have a fitted effect of over 70% in size. As to conditions: C25cl48 myoblasts, IFN-b induced HLA-ABC immunofluorescence, 24 h, Viability; series mostly up to 49.8 µM. An outline of the steps: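 HLA-ABC immunofluorescence, with nuclear and cell-body stains, was quantified by laser scanning cytometry. Read-out followed 24 h of IFN-beta (4.0 ng/ml) stimulation of C25cl48 human myoblasts with compounds titrated 1:3 over 11 points from 50 uM, with ruxolitinib as inhibitor control.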
(In general: Quantitative high-throughput screening tests each substance at several concentrations.)
With `CCc1c2c(nc3ccc(O)cc13)-c1cc3c(c(=O)n1C2)COC(=O)[C@]3(O)CC`, the Potency entry was “inactive”.
Next, `C#Cc1cccc(Nc2ncnc3cc(OC)c(OCCCCCCC(=O)NO)cc23)c1`: “inactive”; `CCc1c(O)cc(O)c(C(=O)c2ccc(OCCN3CCOCC3)c(OC)c2)c1CC(=O)N(CCOC)CCOC`: “inactive”; `COC1CC(C(=O)c2ccc3c(N)ncc(-c4ccc(-c5cnn(C)c5)cc4)c3n2)C1` (configuration not stated): “inactive”.
Next, `NS(=O)(=O)OC[C@@H]1C[C@@H](n2ccc3c(N[C@H]4CCc5ccccc54)ncnc32)C[C@@H]1O`: “inactive”; `CCOC(=O)C1=C(C)NC2=C(C(=O)CC(C)(C)C2)C1c1ccc(-c2ccccc2)cc1` (configuration not stated): “inactive”.
Next, `COc1ccc(CNc2nc(N(CCO)CCO)nc3c2ncn3C(C)C)cc1`: “inactive”; `CCCCC(=O)O[C@]1(C(=O)CO)[C@@H](C)C[C@H]2[C@@H]3CCC4=CC(=O)C=C[C@]4(C)[C@@]3(F)[C@@H](O)C[C@@]21C`: “inactive”; `O=C(CCCCCCC(=O)Nc1ccccc1)NO`: “inactive”.
As for `COc1cccc2c1C(=O)c1c(O)c3c(c(O)c1C2=O)C[C@@](O)(C(=O)CO)C[C@@H]3O[C@H]1C[C@H](N)[C@H](OC2CCCCO2)[C@H](C)O1` (some centres not stated), the Potency result is “inactive”.
The result for `O=[N+]([O-])c1ccc2c(c1)S(=O)(=O)C=C2` reads 5.14 µM (active).
The result for `CO[C@H]1C(=O)[C@]2(C)[C@@H](OC)C[C@H]3OC[C@@]3(OC(C)=O)[C@H]2[C@H](OC(=O)c2ccccc2)[C@]2(O)C[C@H](OC(=O)[C@H](O)[C@@H](NC(=O)OC(C)(C)C)c3ccccc3)C(C)=C1C2(C)C` reads “inactive”.
The result for `Cc1cc(Nc2cc(NC(=O)c3c(Cl)cccc3Cl)ccn2)nc(N)n1` reads “inactive”; that for `OCCCNc1cc(-c2ccnc(Nc3cccc(Cl)c3)n2)ccn1`, “inactive”; that for `CCc1cnn2c(NCc3ccc[n+]([O-])c3)cc(N3CCCC[C@H]3CCO)nc12`, “inactive”.
On to `Cn1cc(CNCC2CCN(c3ncc(C(=O)NO)cn3)CC2)c2ccccc21`, for which the Potency result is “inactive”.
The result for `C[C@H](NC(=O)/C(C#N)=C/c1cccc(Br)n1)c1ccccc1` reads 12.9 µM (active); that for `CS(=O)(=O)N1CCC(NC(=O)c2[nH]ncc2NC(=O)c2c(Cl)cccc2Cl)CC1`, “inactive”; that for `CCOC(=O)N1CCN(/[N+]([O-])=N/Oc2ccc([N+](=O)[O-])cc2[N+](=O)[O-])CC1`, 14.5 µM (active).
The result for `CCc1c(-c2ccccc2C)nc2c(C#N)c[nH]n2c1=O` reads “inactive”; that for `CC1(C)CC(=O)c2c(C(F)(F)F)nn(-c3ccc(C(N)=O)c(NC4CCC(O)CC4)c3)c2C1` (configuration not stated), “inactive”.
The result for `COc1nnc2ccc(N3CCC(c4ccc(OCCN5CCN(C)C(=O)[C@H]5C)cc4)CC3)nn12` reads “inactive”.

(Values after PubChem BioAssay AID1347414 (National Center for Advancing Translational Sciences (NCATS), 2020).)
